Source: PubChem
BJeLR lethal: MLPCN primary cell-based screen for lethality selective to Ras in HRASV12 cells | BJeLR (HRASV12) viability, CellTiter-Glo ATP luminescence, 48 h | AID 1554, 2009 | inhibition, % (no concentration beside the values) | 0.17% of 300,000 active; in the data active means inhibition above about 50%; inconclusive means no clear call, values can overlap the other calls
Autofluor counter: compound fluorescence in toxin protease inhibitor counterscreen; compound autofluorescence counterscreen, microsphere flow cytometry; active compounds read high; fluorescence intensity (no concentration beside the values); 3.1% of 360,000 active; in the data active means fluorescence intensity above about 16000; inconclusive means no clear call, values can overlap the other calls
BH1578 lux ind: inducers of Vibrio cholerae quorum light production without autoinducers, primary screen, BH1578 luxS cqsA deficient, single point; V. cholerae BH1578 lux reporter, luminescence, 6 h; activation, % at 18.7 µM; 0.16% of 350,000 active; AID 588436, 2011; in the data active means activation mostly above about 9.7%, no sharp cut-off; inconclusive means no clear call, values can overlap the other calls; inactive means mostly below about 3.7%
Anthrax LF prot: Bacillus anthracis LF protease inhibitors, primary screen, biochemical, multiplex microsphere, MLPCN library; Lethal factor (Bacillus anthracis), P15917; multiplex microsphere protease cleavage assay; inhibition, % at 10 µM; 0.12% of 360,000 active; AID 588501, 2011; further: plate controls were buffer without enzyme for full effect and enzyme alone for no effect
BoNT F protease: BoNT/F light chain protease inhibitors, primary screen, biochemical, flow cytometry, MLPCN library. Botulinum neurotoxin type F light chain protease (Clostridium botulinum). Multiplex microsphere protease cleavage assay. inhibition, % at 10 µM. 0.22% of 360,000 active; in the data active means inhibition above about 35%, passing the limit was not always enough; inconclusive means no clear call, values can overlap the other calls; further: plate controls were buffer without enzyme for full effect and enzyme alone for no effect
BoNT A protease: BoNT/A light chain protease inhibitors, primary screen, biochemical, flow cytometry, MLPCN library | multiplex microsphere protease substrate cleavage | inhibition, % at 10 µM | 0.17% of 360,000 active; further: plate controls were buffer without enzyme for full effect and enzyme alone for no effect
Starred values were filed as active, the others as inactive; i = inactive; u = inconclusive; x = no result given. Compounds with a hit are over-represented: about 3.7% of the library has one in this group of screens. Unless noted, no stated cut-off is given here; in the data, active means inhibition above about 30%; inconclusive means no clear call, values can overlap the other calls; inactive means below that.

SMILES | BJeLR lethal | Autofluor counter | BH1578 lux ind | Anthrax LF prot | BoNT F protease | BoNT A protease
CCCCn1c(N)c(Sc2ccccc2)c(=O)[nH]c1=O | x | 25818* | 0 | -6 | -10 | -8
CCC(C)(C)C(=O)Nc1nnc(CCc2ccccc2)s1 | 0 | 3221 | 0 | -1 | 36* | -1
CCOC(=O)c1cc(OC(=O)c2ccccc2)n(-c2ccccc2)n1 | -3 | 23849* | 0 | 0 | -1 | -1
CCCNC(=O)C1(C)CCN(C(=O)COCc2ccccc2)C1 (stereo not given) | x | 3818 | -5 | -4 | -9 | 0
CCOC(=O)c1cc(NC(=O)c2ccc(OC)cc2)c(=O)oc1-c1ccccc1 | 9 | 22500* | -4 | -4 | -2 | u
Cc1cnn(C2CCN(C)CC2)c1N | -2 | 16760* | -2 | -4 | -7 | -2
COc1cc(C(=O)NCCCCCCNC(=O)c2cc(OC)c(OC)c(OC)c2)cc(OC)c1OC | 10 | 3610 | 0 | -4 | u | -2
CC(C)(C)C(=O)Nc1ccccc1C(=O)Nc1cc(Cl)ccc1Cl | -12 | 23417* | i | -1 | -1 | -1
COc1ccc(CCNc2ccncn2)cc1OC | -8 | 23028* | i | 0 | 3 | 2
CC(=O)C(C)Oc1ccc2c3c(c(=O)oc2c1)CCCCC3 (stereo not given) | 0 | 19944* | i | -1 | 2 | u
COc1cccc(-c2cc3nc(NCCN4CCCC4)n(C)c(=O)c3s2)c1 | x | 4208 | -1 | -1 | -2 | 0
Cn1c(SCc2nc(-c3ccccc3)no2)nnc1-c1cccs1 | -5 | 20460* | 1 | -7 | 5 | u
COCCn1c(SCc2nc3ccccc3c(=O)[nH]2)nnc1-c1ccncc1 | 4 | 16786* | 0 | -2 | -2 | u
COc1cc(-c2c(CCO)sc3ccccc23)cc(OC)c1OC | x | 5544 | x | -4 | 21 | 1
CCOC(=O)CSc1nnnn1-c1cc(OC)ccc1OC | 4 | 16299* | i | -2 | 0 | 0
O=C(Nc1cccnc1Cl)c1cccc(F)c1 | 10 | x | x | x | x | x
O=C(CCS(=O)(=O)Cc1ccccc1)N1CCc2ccccc2C1 | 1 | 21963* | -1 | -5 | 2 | 4
O=C(Cn1c(C(F)(F)F)nc2ccccc21)OCC(=O)c1c[nH]c2ccccc12 | 11 | 4605 | 0 | 20 | -9 | 57*
Cn1c(SCC(=O)Nc2ccc(NC(=O)c3ccccc3F)cc2)nnc1-c1ccncc1 | 4 | 3631 | -2 | -4 | 5 | 1
COc1cc2ncnc(NCc3ccccc3)c2cc1OC | 8 | 2424 | i | 0 | -4 | 0
COc1ccccc1N1CCN(c2cc(=O)n(-c3ccccc3Cl)c(=O)[nH]2)CC1 | 1 | 21673* | 0 | -4 | -7 | -5
CCC(C)c1ccccc1NC(=S)Nc1cccnc1 (stereo not given) | -5 | 4026 | i | -12 | -43 | -4
COc1ccc(OC)c(N(CC(=O)N2CCC(C)CC2)S(=O)(=O)c2ccc(OC)c(OC)c2)c1 | 2 | u | 0 | -38 | -6 | 0
CC(=O)c1cccc(N(CC(=O)N2CCCC2)S(C)(=O)=O)c1 | 6 | 7490 | 0 | -4 | 7 | 0
COC(=O)c1c(NC(=O)c2ccc(Br)s2)sc2c1CCC2 | 4 | 21623* | 0 | -4 | 2 | 3
SMILES | BJeLR lethal | Autofluor counter | BH1578 lux ind | Anthrax LF prot | BoNT F protease | BoNT A protease
O=C1NC(=O)C2(Cc3ccccc3N3CCCC32)C(=O)N1Cc1ccccc1 (stereo not given) | 3 | 19390* | 4 | -3 | 3 | u
Cc1nc2ccccc2c(=O)n1NC(=O)C1CCCCC1 | 2 | 6471 | 0 | -2 | -4 | 0
NC(=O)CSc1nnc2n(N)c(=O)c3ccccc3n12 | 0 | 3156 | i | -4 | 7 | -1
COc1ccc(NC(=O)CSc2nc(C)c3c(c2C#N)CCCC3)cc1 | -2 | 21814* | 0 | 0 | -2 | 0
COc1ccc(-c2ccc(-c3nnc(-c4cc(OC)ccc4OC)o3)cc2)cc1 | -1 | 22687* | i | 1 | 0 | u
COc1cc(/C=N/NC(=O)c2cccnc2)ccc1OS(=O)(=O)c1ccc(F)cc1 | 9 | 20771* | i | 1 | -8 | -3
CCN1C(=O)c2ccc(C(=O)NCc3ccc4c(c3)OCO4)cc2C1=O | -3 | 16137* | i | -2 | -2 | 0
Cc1cc2c(n1-c1ccc(C(N)=O)cc1)CC(C)(C)CC2=O | -1 | 22230* | -1 | -2 | -3 | u
Cc1ccc(Cl)cc1-c1cc(C(=O)N2CCc3ccccc3C2)[nH]n1 | x | 3877 | 0 | -5 | -4 | -1
COc1cc(CNc2ncc(-c3ccc(Cl)cc3)n2C)cc(OC)c1OC | 1 | 3916 | 0 | -4 | -7 | -3
CCCn1nnnc1NCc1cc(Br)ccc1OC | -11 | 4823 | 0 | 0 | -2 | 0
CNc1nc(Nc2ccc(C)cc2C)c2sccc2n1 | x | 2889 | i | 3 | -4 | 0
O=C(COC(=O)c1ccc(O)cc1)NC1CCCCCC1 | x | 3529 | i | -9 | -6 | 0
COCCNCCCCOc1c(Cl)cc(C)cc1Br | 6 | 20464* | -7 | -5 | -2 | 0
CCCC(=O)NC(c1ccco1)c1c(O)ccc2ccccc12 (stereo not given) | 1 | 24638* | 2 | -1 | -2 | u
Cc1ccc(NCCC(=O)c2ccc(Cl)cc2)cc1C | 2 | 24235* | 0 | -1 | -6 | -1
O=[N+]([O-])c1ccccc1N/N=C\c1ccccc1Cl | 72* | 2411 | i | -4 | -12 | -1
CCOC(=O)c1nn(-c2ccccc2)c(=O)cc1SC(C)C | -23 | 11481 | 1 | -1 | 2 | 0
CN(C)CCNC(=O)c1cccc(-c2cccc3nncn23)c1 | x | 4027 | 0 | -3 | -7 | 0
O=C1CC(c2ccccc2)CN1C(=O)c1cccnc1 (stereo not given) | -1 | 4483 | -1 | -3 | 1 | 0
Cc1ccc(-n2ncc3c(=O)n(CC(N)=O)cnc32)cc1 | -2 | 3511 | 0 | -1 | -29 | 5
